Results taken from PubChem BioAssay (EPA / NIEHS).
Records with an inconclusive call do not appear. The source made the active and inactive calls. The calls were made as follows, unless noted: active = hit-call score of the fitted dose curve at least 0.9, where 1 is the maximum; inactive = score below 0.9.

Experiments:
[1] = ACEA_ER_80hr: ACEA Biosciences xCELLigence Real-Time Cell Analysis on Estrogen Receptor Agonism for Proliferation (AID 2282667; active = hit-call score of the fitted dose curve at least 0.9, where 1 is the maximum); conditions: T47D proliferation, impedance (xCELLigence), 80 h
Summary of the method: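 Cell-growth kinetics were measured by impedance in T47D cells treated continuously with compound (top 100 uM final, 1:4 steps, 8 points). Activity at 80 h was scored as signal gain over the DMSO baseline.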

[2] = ATG_CRE_CIS: Attagene CIS-FACTORIAL HepG2 Assay for human cAMP Responsive Element (CRE) binding protein 3 (AID 2282926); conditions: HepG2 CRE cis-reporter, Attagene multiplexed mRNA; actives raise or lower the signal
Summary of the method: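 Cells carrying cis-regulated reporter constructs respond through their own endogenous factors. After 24 h treatment, RNA is reverse-transcribed, amplified, labelled and sized by capillary electrophoresis; up- and down-regulation are both scored against vehicle.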

[3] = molecular target: CCAAT/enhancer-binding protein beta (Homo sapiens) (UniProt P17676); experiment: ATG_C_EBP_CIS: Attagene CIS-FACTORIAL HepG2 Assay for human CCAAT/Enhancer Binding Protein (C/EBP) beta (AID 2282927); conditions: HepG2 Attagene cis-factorial transcription factor reporter; actives raise or lower the signal
Sequence of CCAAT/enhancer-binding protein beta (Homo sapiens) (P17676 whole entry, looked up): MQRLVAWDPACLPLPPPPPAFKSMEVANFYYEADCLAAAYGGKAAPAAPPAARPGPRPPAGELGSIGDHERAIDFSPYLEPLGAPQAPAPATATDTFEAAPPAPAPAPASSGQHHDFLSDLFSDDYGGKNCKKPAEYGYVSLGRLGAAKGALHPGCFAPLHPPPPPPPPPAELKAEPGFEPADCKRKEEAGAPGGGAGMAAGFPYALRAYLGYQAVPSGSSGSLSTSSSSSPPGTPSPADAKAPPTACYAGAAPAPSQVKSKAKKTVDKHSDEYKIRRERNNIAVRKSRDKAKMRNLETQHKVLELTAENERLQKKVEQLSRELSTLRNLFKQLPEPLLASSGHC
Summary of the method: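 HepG2 transiently transfected with multiplexed reporter units under cis-regulatory promoters reporting endogenous C/EBPb activity. After 24 h exposure, reporter mRNA assayed by RT-PCR, fluorescent labelling, HpaI digestion and capillary electrophoresis; bidirectional fitting versus DMSO.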

[4] = ATG_CMV_CIS: Attagene CIS-FACTORIAL HepG2 Assay for human CMV (Internal Marker) (AID 2282928); conditions: HepG2 CMV promoter reporter, transcription factor profiling; actives raise or lower the signal;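 also: endpoint acts as a background internal control marker rather than a target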
Summary of the method: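 Bidirectional fits against DMSO are applied to reporter mRNA, read by RT-PCR with capillary electrophoresis, from HepG2 cells exposed 24 h. The endpoint serves as an internal CMV background marker within the cis-factorial reporter panel.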

[5] = ATG_DR4_LXR_CIS: Attagene CIS-FACTORIAL HepG2 Assay for human Liver X Receptor (LXR), DR4 submotif (AID 2282929); conditions: HepG2 Attagene DR4 cis-reporter, mRNA transcription; actives raise or lower the signal
Summary of the method: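 After transient transfection with multiplexed cis-promoter reporter units, HepG2 cells received test chemicals for 24 h. Reporter mRNA induction, detected by fluorescence after RT-PCR and capillary electrophoresis, was scored relative to DMSO.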

[6] = molecular target: Aryl hydrocarbon receptor (Homo sapiens) (UniProt P35869); experiment: ATG_Ahr_CIS: Attagene CIS-FACTORIAL HepG2 Assay for human Aryl Hydrocarbon Receptor (Ahr) (AID 2282930); conditions: HepG2 AhR cis-factorial reporter transcription; actives raise or lower the signal
Sequence of Aryl hydrocarbon receptor (Homo sapiens) (P35869 whole entry, looked up): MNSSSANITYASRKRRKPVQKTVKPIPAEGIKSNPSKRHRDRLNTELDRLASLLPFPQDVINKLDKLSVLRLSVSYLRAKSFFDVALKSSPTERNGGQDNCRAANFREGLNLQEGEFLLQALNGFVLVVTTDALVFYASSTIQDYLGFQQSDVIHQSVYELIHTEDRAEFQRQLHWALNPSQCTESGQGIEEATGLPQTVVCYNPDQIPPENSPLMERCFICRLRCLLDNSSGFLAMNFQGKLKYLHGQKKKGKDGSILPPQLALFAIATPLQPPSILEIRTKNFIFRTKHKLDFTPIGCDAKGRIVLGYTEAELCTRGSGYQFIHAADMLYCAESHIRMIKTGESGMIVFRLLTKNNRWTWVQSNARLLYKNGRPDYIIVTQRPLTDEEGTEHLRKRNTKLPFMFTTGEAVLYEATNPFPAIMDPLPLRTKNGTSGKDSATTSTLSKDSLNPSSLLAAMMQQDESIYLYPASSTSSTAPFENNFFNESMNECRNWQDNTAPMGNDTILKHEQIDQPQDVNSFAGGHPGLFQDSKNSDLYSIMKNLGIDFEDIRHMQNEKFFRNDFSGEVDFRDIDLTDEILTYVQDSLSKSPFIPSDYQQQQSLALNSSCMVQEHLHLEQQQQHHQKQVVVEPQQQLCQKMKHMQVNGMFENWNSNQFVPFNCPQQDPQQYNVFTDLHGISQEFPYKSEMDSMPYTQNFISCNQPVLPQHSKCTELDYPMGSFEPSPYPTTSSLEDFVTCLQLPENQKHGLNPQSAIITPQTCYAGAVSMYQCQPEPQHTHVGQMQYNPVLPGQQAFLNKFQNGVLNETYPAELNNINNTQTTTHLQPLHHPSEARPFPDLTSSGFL
Summary of the method: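 HepG2 cells transiently transfected with cis-element-driven multiplexed reporter units; endogenous AhR activity read as reporter mRNA 24 h after dosing, via RT-PCR, 6-FAM labelling, HpaI digestion and capillary electrophoresis. Bidirectional fit relative to DMSO.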

[7] = ATG_AP_1_CIS: Attagene CIS-FACTORIAL HepG2 Assay for human Activator Protein 1 (AP-1) (AID 2282931); conditions: HepG2 Attagene cis-factorial AP-1 reporter mRNA; actives raise or lower the signal
Summary of the method: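 After 24 h incubation with test chemical, RNA from transfected HepG2 cells was reverse-transcribed, amplified, fluorescently labelled and digested before capillary electrophoresis. Reporters were driven by cis-regulatory promoters; activity fitted bidirectionally versus DMSO.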

[8] = ATG_AP_2_CIS: Attagene CIS-FACTORIAL HepG2 Assay for human Activator Protein 2 (AP-2) (AID 2282932); conditions: HepG2 AP-2 cis-reporter, Attagene transcription factor profiling; actives raise or lower the signal
Summary of the method: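 Read-out: fluorescent reporter mRNA via RT-PCR and capillary electrophoresis, 24 h post-dose in transiently transfected HepG2. Endogenous factors drive cis-promoter reporters; gain or loss of signal fitted bidirectionally against DMSO.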

[9] = ATG_BRE_CIS: Attagene CIS-FACTORIAL HepG2 Assay for human Bone Morphogenetic Protein (BMP) Response Element (BRE) (AID 2282933); conditions: HepG2 BMP response element reporter, Attagene transcription factor profiling; actives raise or lower the signal
Summary of the method: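 HepG2 cells transiently transfected with multiplexed cis-element reporter units were dosed with chemical for 24 h. Reporter mRNA was measured by RT-PCR with fluorescent labelling, HpaI digestion and capillary electrophoresis; bidirectional fitting relative to DMSO.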

[10] = molecular target: Retinoic acid receptor alpha (Homo sapiens) (UniProt P10276); experiment: ATG_DR5_RAR_CIS: Attagene CIS-FACTORIAL HepG2 Assay for human Retinoic Acid Receptor Alpha (RARE), DR5 submotif (AID 2282934); conditions: HepG2 Attagene cis-factorial RARE DR5 reporter, mRNA; actives raise or lower the signal;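 as to AC50: reporter responds to endogenous RAR alpha beta and gamma in HepG2 not RARA alone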
Sequence of Retinoic acid receptor alpha (Homo sapiens) (P10276 whole entry, looked up): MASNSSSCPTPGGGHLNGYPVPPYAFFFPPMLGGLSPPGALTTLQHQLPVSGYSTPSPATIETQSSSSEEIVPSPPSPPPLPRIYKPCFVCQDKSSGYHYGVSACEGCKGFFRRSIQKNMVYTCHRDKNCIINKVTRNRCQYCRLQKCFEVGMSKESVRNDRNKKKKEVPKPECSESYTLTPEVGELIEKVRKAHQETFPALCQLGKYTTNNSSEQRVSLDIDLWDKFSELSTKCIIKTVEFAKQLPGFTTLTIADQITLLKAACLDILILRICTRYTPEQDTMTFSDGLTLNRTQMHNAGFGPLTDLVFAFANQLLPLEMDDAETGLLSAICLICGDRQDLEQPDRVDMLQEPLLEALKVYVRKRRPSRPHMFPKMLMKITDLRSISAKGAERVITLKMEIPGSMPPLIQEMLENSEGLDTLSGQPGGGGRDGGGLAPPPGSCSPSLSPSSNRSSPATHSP
Summary of the method: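 HepG2 cells transiently transfected with multiplexed reporter units; DR5 cis-element drives reporter through endogenous transcription factors. After 24 h dosing, reporter mRNA quantified by RT-PCR, fluorescent labeling, HpaI digestion and capillary electrophoresis; bidirectional fitting versus DMSO.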

[11] = molecular target: Transcription factor E2F1 (Homo sapiens) (UniProt Q01094); experiment: ATG_E2F_CIS: Attagene CIS-FACTORIAL HepG2 Assay for human E2F Transcription Factor 1 (AID 2282935); conditions: HepG2 Attagene cis-reporter, E2F reporter RNA transcripts; actives raise or lower the signal
Sequence of Transcription factor E2F1 (Homo sapiens) (Q01094 whole entry, looked up): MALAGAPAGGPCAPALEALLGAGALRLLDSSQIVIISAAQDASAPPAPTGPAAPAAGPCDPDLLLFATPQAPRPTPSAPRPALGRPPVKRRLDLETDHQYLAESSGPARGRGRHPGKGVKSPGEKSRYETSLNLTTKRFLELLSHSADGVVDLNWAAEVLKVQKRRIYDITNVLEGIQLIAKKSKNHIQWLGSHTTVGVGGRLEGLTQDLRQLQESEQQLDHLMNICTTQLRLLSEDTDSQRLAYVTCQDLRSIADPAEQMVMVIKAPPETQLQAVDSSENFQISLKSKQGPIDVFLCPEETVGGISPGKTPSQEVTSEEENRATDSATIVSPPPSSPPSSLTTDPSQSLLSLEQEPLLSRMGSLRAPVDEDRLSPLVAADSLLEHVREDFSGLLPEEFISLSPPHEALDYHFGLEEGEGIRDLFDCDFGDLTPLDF
Summary of the method: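 Transient MRTU transfection of HepG2; 24 h compound exposure; RNA → oligo(dT) RT → PCR → FAM label → HpaI cut → CE fluorescence. Gain/loss of signal fit against DMSO.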

[12] = ATG_M_61_CIS: Attagene CIS-FACTORIAL HepG2 Assay for M61 Transcription Factor (Internal Marker) (AID 2282937); conditions: HepG2 Attagene CIS-FACTORIAL M61 internal marker reporter; actives raise or lower the signal
Summary of the method: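 Using transiently transfected HepG2 liver cells, reporter transcript levels were assessed 24 h post-dosing by RT-PCR and capillary electrophoresis. Changes in either direction were fitted relative to DMSO controls.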

[13] = ATG_EGR_CIS: Attagene CIS-FACTORIAL HepG2 Assay for human Early Growth Response 1 (EGR1) (AID 2282938); conditions: HepG2 Attagene CIS-FACTORIAL EGR reporter mRNA; actives raise or lower the signal
Summary of the method: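 Fluorescent capillary-electrophoresis signal of reporter cDNA fragments serves as read-out. HepG2 cells bear transiently transfected cis-promoter reporter units and are exposed 24 h; gain- or loss-of-signal is fitted against DMSO.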

[14] = ATG_M_19_CIS: Attagene CIS-FACTORIAL HepG2 Assay for M19 Transcription Factor (Internal Marker) (AID 2282939); conditions: HepG2 Attagene CIS-FACTORIAL M19 internal marker reporter; actives raise or lower the signal
Summary of the method: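 HepG2 cells transiently transfected with cis-regulated multiple reporter transcription units were dosed for 24 h; reporter mRNA was quantified by RT-PCR, 6-FAM primer-extension labelling, HpaI digestion and capillary electrophoresis, with bidirectional fitting against DMSO baseline.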

[15] = ATG_ERE_CIS: Attagene CIS-FACTORIAL HepG2 Assay for Estrogen Response Element (ERE) (AID 2282940); conditions: HepG2 ERE cis-reporter, Attagene RNA transcript; actives raise or lower the signal
Summary of the method: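 HepG2 cells transiently transfected with cis-promoter-driven multiplexed reporter transcription units report endogenous TF activity. After 24 h compound exposure, reporter mRNA is quantified by RT-PCR with capillary electrophoresis fluorescence; bidirectional fitting versus DMSO baseline.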

[16] = ATG_Ets_CIS: Attagene CIS-FACTORIAL HepG2 Assay for human Erythroblast Transformation Specific (ETS) (AID 2282941); conditions: HepG2 ETS cis-reporter transcription, actives raise or lower the signal
Summary of the method: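 Endogenous transcription factor activity read as reporter mRNA via RT-PCR and capillary electrophoresis, with gain or loss fitted bidirectionally against DMSO. Human HepG2 liver cells, transiently transfected CIS reporter constructs, 24 h exposure.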

[17] = ATG_FoxO_CIS: Attagene CIS-FACTORIAL HepG2 Assay for human Forkhead box O (FoxO) (AID 2282943); conditions: HepG2 Attagene cis-reporter, FoxO element, mRNA; actives raise or lower the signal
Summary of the method: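 HepG2 cells transiently transfected with cis-element-driven reporter units report endogenous FoxO activity. After 24 h chemical exposure, reporter mRNA quantified by RT-PCR, fluorescent labeling, HpaI digestion and capillary electrophoresis; bidirectional fit versus DMSO.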

[18] = ATG_GATA_CIS: Attagene CIS-FACTORIAL HepG2 Assay for human GATA Binding Protein (AID 2282944); conditions: HepG2 GATA cis-element reporter, Attagene multiplex mRNA; actives raise or lower the signal
Summary of the method: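 HepG2 cells transiently transfected with multiplexed cis-element reporter units reflecting endogenous transcription factor activity; reporter mRNA measured after 24 h dosing by RT-PCR, 6-FAM labeling, HpaI digestion and capillary electrophoresis. Bidirectional fitting versus DMSO baseline.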

[19] = ATG_E_Box_CIS: Attagene CIS-FACTORIAL HepG2 Assay for human Enhancer Box (E-box) (AID 2282936); conditions: HepG2 E-box cis-reporter transcription, actives raise or lower the signal
Summary of the method: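 Transiently transfected HepG2, endogenous TF-driven reporters, 24 h dosing. Readout: RT-PCR plus capillary electrophoresis of fluorescent reporter fragments. Gain or loss of signal fitted bidirectionally against DMSO baseline.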

[20] = molecular target: Hepatocyte nuclear factor 3-beta (Homo sapiens) (UniProt Q9Y261); experiment: ATG_FoxA2_CIS: Attagene CIS-FACTORIAL HepG2 Assay for human Forkhead box A2 (FOXA2) (AID 2282942); conditions: HepG2 cis-reporter transcription factor activity, 24 h; actives raise or lower the signal
Sequence of Hepatocyte nuclear factor 3-beta (Homo sapiens) (Q9Y261 whole entry, looked up, the tested form may be a part): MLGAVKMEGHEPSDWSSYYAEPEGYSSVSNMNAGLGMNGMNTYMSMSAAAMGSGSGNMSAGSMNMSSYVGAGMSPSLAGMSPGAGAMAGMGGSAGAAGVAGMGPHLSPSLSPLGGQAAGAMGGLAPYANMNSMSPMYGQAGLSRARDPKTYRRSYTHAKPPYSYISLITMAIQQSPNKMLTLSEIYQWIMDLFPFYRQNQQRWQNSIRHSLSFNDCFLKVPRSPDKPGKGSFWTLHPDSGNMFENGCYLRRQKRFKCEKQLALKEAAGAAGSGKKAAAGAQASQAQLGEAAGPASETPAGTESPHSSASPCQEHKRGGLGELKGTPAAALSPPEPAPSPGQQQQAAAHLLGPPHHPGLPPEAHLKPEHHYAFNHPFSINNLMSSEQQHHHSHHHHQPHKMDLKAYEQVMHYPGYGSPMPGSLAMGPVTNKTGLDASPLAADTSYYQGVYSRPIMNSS
Summary of the method: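 Fluorescence signal of reporter cDNA fragments, separated by capillary electrophoresis, reflects endogenous transcription factor activity in transfected HepG2 after 24 h. Both increases and decreases fitted against DMSO.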

Measured: AC50

N#CC1(N)CCCCC1
inactive: [1] | [2] | [3] | [4] | [5] | [6] | [7] | [8] | [9] | [10] | [11] | [12] | [13] | [14] | [15] | [16] | [17] | [18]

Oc1ccc(-c2ccccc2)c(Cl)c1
inactive: [3] | [5] | [6] | [8] | [10] | [11] | [19] | [12] | [14] | [16] | [20] | [17] | [18]
active: [1] 10.5 µM | [2] 33.4 µM | [4] 43.1 µM | [7] 60.2 µM | [9] 33.4 µM | [15] 9.09 µM

O=C(OCCc1ccccc1)c1ccccc1
inactive: [1] | [2] | [3] | [4] | [5] | [6] | [7] | [8] | [9] | [10] | [11] | [19] | [12] | [14] | [15] | [16] | [20] | [17]

CCCCCCCOC(=O)c1ccc(O)cc1
inactive: [2] | [3] | [4] | [7] | [8] | [9] | [11] | [12] | [14] | [16] | [20] | [17] | [18]
active: [1] 0.496 µM | [5] 24.3 µM | [6] 49.8 µM | [10] 53.1 µM | [15] 19.3 µM

CC(C)C(=O)OCCOc1ccccc1
inactive: [1] | [2] | [3] | [4] | [5] | [6] | [7] | [8] | [9] | [10] | [19] | [12] | [13] | [14] | [15] | [16] | [17] | [18]

CCC(C)N (stereo not drawn)
inactive: [1] | [2] | [3] | [4] | [5] | [6] | [7] | [8] | [9] | [10] | [19] | [12] | [13] | [14] | [15] | [16] | [20] | [17] | [18]

COC(Cc1ccccc1)OC
inactive: [1] | [2] | [3] | [4] | [5] | [6] | [7] | [8] | [9] | [10] | [19] | [12] | [13] | [14] | [16] | [20] | [17] | [18]
